Measured values as given in ChEMBL document CHEMBL2218924, “A broad activity screen in support of a chemogenomic map for kinase signalling research and drug discovery” (Biochem J, 2013).

Legend:
[1] = target: SRSF protein kinase 3 (Homo sapiens) (UniProt Q9UPE1); conditions: at 1 µM
[2] = target: SRSF protein kinase 3 (Homo sapiens) (UniProt Q9UPE1); conditions: at 10 µM
[3] = target: T1, Serine/threonine-protein kinase 4 (Homo sapiens) (UniProt Q13043); conditions: at 10 µM
T1 sequence (whole entry): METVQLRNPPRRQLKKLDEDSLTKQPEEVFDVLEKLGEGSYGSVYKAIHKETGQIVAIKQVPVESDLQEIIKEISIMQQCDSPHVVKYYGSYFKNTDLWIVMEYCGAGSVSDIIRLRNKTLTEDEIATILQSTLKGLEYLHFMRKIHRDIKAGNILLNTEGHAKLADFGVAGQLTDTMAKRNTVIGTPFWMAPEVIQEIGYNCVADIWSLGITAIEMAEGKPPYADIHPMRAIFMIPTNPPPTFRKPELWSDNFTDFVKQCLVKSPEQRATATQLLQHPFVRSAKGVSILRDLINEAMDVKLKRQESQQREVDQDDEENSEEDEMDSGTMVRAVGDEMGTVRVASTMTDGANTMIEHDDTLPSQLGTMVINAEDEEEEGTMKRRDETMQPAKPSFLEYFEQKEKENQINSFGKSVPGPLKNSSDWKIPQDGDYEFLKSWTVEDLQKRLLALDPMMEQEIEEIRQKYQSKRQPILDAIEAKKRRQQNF

[4] = target: Ribosomal protein S6 kinase alpha-4 (Homo sapiens) (UniProt O75676); conditions: at 1 µM
[5] = target: Ribosomal protein S6 kinase alpha-4 (Homo sapiens) (UniProt O75676); conditions: at 10 µM
[6] = target: T1, Serine/threonine-protein kinase 4 (Homo sapiens); conditions: at 1 µM
[7] = target: T2, Serine/threonine-protein kinase 3 (Homo sapiens) (UniProt Q13188); conditions: at 1 µM
T2 sequence (whole entry): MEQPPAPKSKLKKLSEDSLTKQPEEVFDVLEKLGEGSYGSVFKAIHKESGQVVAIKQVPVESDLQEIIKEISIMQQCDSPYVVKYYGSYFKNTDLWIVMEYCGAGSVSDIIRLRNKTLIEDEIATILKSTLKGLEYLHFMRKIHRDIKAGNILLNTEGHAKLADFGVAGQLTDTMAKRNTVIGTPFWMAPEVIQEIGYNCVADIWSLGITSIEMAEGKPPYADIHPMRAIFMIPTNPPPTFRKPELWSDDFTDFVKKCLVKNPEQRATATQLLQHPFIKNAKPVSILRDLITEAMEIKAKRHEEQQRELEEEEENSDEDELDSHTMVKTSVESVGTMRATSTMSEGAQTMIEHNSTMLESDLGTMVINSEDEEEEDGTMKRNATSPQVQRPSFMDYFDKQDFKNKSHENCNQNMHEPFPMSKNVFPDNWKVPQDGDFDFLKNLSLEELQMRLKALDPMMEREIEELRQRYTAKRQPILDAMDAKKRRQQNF

[8] = target: T2, Serine/threonine-protein kinase 3 (Homo sapiens); conditions: at 10 µM
[9] = target: Serine/threonine-protein kinase 24 (Homo sapiens) (UniProt Q9Y6E0); conditions: at 1 µM
[10] = target: Serine/threonine-protein kinase 24 (Homo sapiens) (UniProt Q9Y6E0); conditions: at 10 µM

Sequence of Serine/threonine-protein kinase 24 (Homo sapiens) (Q9Y6E0 whole entry, looked up): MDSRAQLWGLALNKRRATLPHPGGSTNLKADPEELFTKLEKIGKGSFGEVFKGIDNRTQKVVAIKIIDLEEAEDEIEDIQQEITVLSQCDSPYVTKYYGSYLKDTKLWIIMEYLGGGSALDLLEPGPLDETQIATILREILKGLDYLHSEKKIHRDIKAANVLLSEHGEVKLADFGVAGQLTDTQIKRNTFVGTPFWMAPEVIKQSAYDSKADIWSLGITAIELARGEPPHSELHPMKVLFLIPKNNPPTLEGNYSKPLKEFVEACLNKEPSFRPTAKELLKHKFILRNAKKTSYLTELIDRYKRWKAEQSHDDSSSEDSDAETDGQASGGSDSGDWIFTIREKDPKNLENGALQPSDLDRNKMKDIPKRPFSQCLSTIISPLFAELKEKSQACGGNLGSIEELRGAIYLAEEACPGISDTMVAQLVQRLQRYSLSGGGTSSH
Sequence of Ribosomal protein S6 kinase alpha-4 (Homo sapiens) (O75676 whole entry, looked up): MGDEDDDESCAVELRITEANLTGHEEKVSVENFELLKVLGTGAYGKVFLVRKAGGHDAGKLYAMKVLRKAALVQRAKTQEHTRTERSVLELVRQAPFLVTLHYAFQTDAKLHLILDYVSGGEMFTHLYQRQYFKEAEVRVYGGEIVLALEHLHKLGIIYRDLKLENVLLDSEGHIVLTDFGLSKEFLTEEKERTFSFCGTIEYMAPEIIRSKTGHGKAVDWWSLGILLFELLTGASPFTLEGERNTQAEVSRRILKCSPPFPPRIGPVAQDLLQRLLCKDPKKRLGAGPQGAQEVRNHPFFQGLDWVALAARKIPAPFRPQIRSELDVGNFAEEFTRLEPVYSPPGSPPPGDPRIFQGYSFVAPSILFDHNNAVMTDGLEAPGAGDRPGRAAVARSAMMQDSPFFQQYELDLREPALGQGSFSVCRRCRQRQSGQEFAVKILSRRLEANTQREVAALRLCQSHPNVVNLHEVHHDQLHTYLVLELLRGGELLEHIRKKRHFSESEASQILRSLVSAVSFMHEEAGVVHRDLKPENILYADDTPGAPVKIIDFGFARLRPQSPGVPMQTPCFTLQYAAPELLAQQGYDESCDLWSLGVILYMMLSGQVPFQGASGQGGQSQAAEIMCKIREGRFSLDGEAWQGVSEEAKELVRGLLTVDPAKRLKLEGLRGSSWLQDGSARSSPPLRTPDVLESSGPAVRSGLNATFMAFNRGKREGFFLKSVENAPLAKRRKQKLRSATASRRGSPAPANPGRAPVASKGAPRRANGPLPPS
Sequence of SRSF protein kinase 3 (Homo sapiens) (Q9UPE1 whole entry): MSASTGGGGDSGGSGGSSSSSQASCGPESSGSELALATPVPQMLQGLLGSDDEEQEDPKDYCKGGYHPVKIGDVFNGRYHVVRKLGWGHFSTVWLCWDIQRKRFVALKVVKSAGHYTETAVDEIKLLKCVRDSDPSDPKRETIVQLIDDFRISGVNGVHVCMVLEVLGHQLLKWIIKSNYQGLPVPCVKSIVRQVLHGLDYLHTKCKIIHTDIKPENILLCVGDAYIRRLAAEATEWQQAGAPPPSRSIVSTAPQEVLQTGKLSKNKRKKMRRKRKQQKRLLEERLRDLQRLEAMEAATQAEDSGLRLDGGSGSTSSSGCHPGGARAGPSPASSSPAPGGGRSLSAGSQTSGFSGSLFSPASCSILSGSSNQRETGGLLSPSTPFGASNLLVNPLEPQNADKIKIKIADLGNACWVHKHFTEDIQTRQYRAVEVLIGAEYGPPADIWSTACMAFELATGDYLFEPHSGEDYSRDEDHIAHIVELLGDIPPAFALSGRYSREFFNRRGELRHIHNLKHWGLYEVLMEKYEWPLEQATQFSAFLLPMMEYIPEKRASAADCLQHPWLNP

| SMILES | residual activity [1] | residual activity [2] | residual activity [3] | residual activity [4] | residual activity [5] | residual activity [6] | residual activity [7] | residual activity [8] | residual activity [9] | residual activity [10] |
| --- | --- | --- | --- | --- | --- | --- | --- | --- | --- | --- |
| CCc1nc(-c2ccc(OC)cc2)[nH]c1-c1ccncc1 | 123% | 103% | 111% |  |  |  |  |  |  |  |
| O=C1NC(=O)c2c1c1c3ccccc3n3c1c1c2c2ccccc2n1C1CCC3O1 | 99% | 96% | -1% | 56% | 64% | 19% | 10% | 12% | 80% | 65% |
| O=C1Nc2ccc3ncsc3c2/C1=C/c1c[nH]cn1 | 98% | 68% | 3% | 20% | 6% | 1% | 2% | 1% | 3% | 0% |
| COc1ccc2c(c1)/C(=C/c1cnc[nH]1)C(=O)N2 |  |  |  | 63% | 19% |  | 16% | 3% |  |  |
| O=[N+]([O-])/C=C/c1ccc2c(c1)OCO2 | 120% | 93% |  | 90% | 101% | 101% | 104% | 91% | 77% | 75% |
| O=c1[nH]c2ccccc2n1C1CCN(Cc2ccc(-c3nc4cc5[nH]cnc5cc4nc3-c3ccccc3)cc2)CC1 | 112% | 91% | 80% | 106% | 96% | 102% | 106% | 80% | 72% | 80% |
| CCn1cnc2c(Nc3cccc(Cl)c3)nc(N[C@@H]3CCCC[C@@H]3N)nc21 | 95% | 71% | 47% | 79% | 60% | 64% |  | 70% | 78% | 59% |
| CC(C)[C@H](CO)Nc1nc(Nc2cccc(Cl)c2)c2ncn(C(C)C)c2n1 | 73% | 17% | 30% | 95% | 62% | 63% |  |  | 58% | 20% |
| COc1cc(OC)c(/C=C2\C(=O)Nc3ccccc32)c(OC)c1 | 101% |  | 105% | 96% | 94% | 108% | 102% | 91% | 80% | 76% |
| COC(=O)[C@@]1(O)C[C@H]2O[C@]1(C)n1c3ccccc3c3c4c(c5c6ccccc6n2c5c31)C(=O)NC4 | 11% | 2% | 1% | -1% | 0% | 5% | 2% | 1% | 14% | 0% |
| N/C(=N\[N+](=O)[O-])N/N=C\c1ccc(-c2cccc([N+](=O)[O-])c2)o1 |  |  |  | 97% | 84% |  |  |  | 98% | 79% |
| C[S+]([O-])c1ccc(-c2nc(-c3ccc(F)cc3)c(-c3ccncc3)[nH]2)cc1 (centres undefined) | 102% | 101% | 109% | 102% | 81% | 111% | 104% | 93% | 115% | 102% |
| COc1ccc2c(c[n+](C)c3c4cc5c(cc4ccc23)OCO5)c1OC | 110% | 66% | 98% |  | 94% | 92% |  | 94% | 73% | 73% |
| COc1cc2ncnc(Nc3ccc(OCc4ccccc4)cc3)c2cc1OC | 122% | 89% | 104% | 99% | 101% | 95% | 111% | 81% | 70% | 90% |
| CC(C)(C)c1cc(C=C(C#N)C#N)cc(Br)c1O | 105% |  | 119% |  |  | 104% |  |  |  | 100% |
| c1cc(-c2cnn3cc(-c4ccc(OCCN5CCCCC5)cc4)cnc23)ccn1 |  |  |  | 103% | 70% |  |  |  |  |  |
| CN[C@@H]1C[C@H]2O[C@@](C)([C@@H]1OC)n1c3ccccc3c3c4c(c5c6ccccc6n2c5c31)C(=O)NC4 |  | 40% |  | 1% | -1% |  |  |  |  |  |
| O=C1c2ccccc2-c2nc3nnnn3nc21 | 107% | 83% | 110% | 108% | 108% | 108% |  |  |  |  |
